# Laboratory results as given in ChEMBL document CHEMBL1157539, “Thousands of chemical starting points for antimalarial lead identification” (Nature, 2010).
# Assays:
# Type in all cases: functional
# Plasmodium falciparum [1] = experiment: GSK_TCMDC: Inhibition of Plasmodium falciparum 3D7 in whole red blood cells, using parasite LDH activity as an index of growth. Test compounds present at 2uM
# Plasmodium falciparum [2] = experiment: GSK_TCMDC: Inhibition of Plasmodium falciparum Dd2 in whole red blood cells, using parasite LDH activity as an index of growth. Test compounds present at 2uM
# HepG2 = experiment: GSK_TCMDC: Percent inhibition of human HepG2 cell line. Test compounds present at 10uM.
SMILES,Inhibition (Plasmodium falciparum [1]),Inhibition (Plasmodium falciparum [2]),Inhibition (HepG2)
CC[C@H](C)CNC(=O)c1ccc(-c2cccc(CN3CCC(N4CCCC4)CC3)c2)nc1.O=C(O)C(F)(F)F,91%,7%,0%
CCOC(=O)N1CCN(CCCCNc2c3ccc(Cl)cc3nc3ccc(OC)cc23)CC1.Cl,100%,98%,25%
COc1ccc2nccc(N3CCC(O)(CCNCc4ccc5c(n4)NC(=O)CO5)CC3)c2n1.Cl,100%,24%,18%
Cc1cc(NC(=O)Nc2ccc(C(C)C)cc2)c2ccccc2n1.Cl,99%,16%,7%
CCc1cc(-c2onc(C)c2-c2cc3ccccc3o2)c(O)cc1OC,95%,33%,48%
Cc1ccc(NC(=O)Nc2cccc(Cl)c2)cc1-c1ccc(C(=O)Nc2ccncc2)cc1,97%,49%,67%
COc1ccc(C=C2SC(=O)N=C2Nc2ccccc2)c(OC)c1,91%,89%,51%
COc1ccc(Cl)cc1N1CCN(CCCNC(=O)c2ccc(-c3nc4cc(Cl)c(C)cc4[nH]3)s2)CC1,100%,97%,0%
CO/C(=C\C=C\c1cc2cc(Cl)c(Cl)cc2[nH]1)C(=O)NCCCCN1CCN(c2ccccc2OC)CC1,100%,96%,55%
O=C(Nc1ccc(Cl)cc1F)NC1CCN(CCCCCNC(=O)C2CC2c2ccc(Cl)c(Cl)c2)CC1 (stereo not given),100%,27%,46%
CC(CN(C)C)C(=O)Nc1ccc(-c2csc(-c3nc4ccccc4[nH]3)c2)cc1 (stereo not given),84%,19%,28%
CCn1cnc2c(Nc3cccc([N+](=O)[O-])c3)nc(N3CCC(N4CCCCC4)CC3)nc21,98%,35%,31%
C=CCOc1ccccc1CNCC(O)c1cc(Br)cs1 (stereo not given),93%,72%,25%
Brc1cc(CNCCCNc2nc3ccccc3[nH]2)sc1Br.Cl,100%,21%,10%
N#Cc1ccc(N(CCOC(=O)c2ccc(Br)s2)Cc2ccccc2C(F)(F)F)cc1C(F)(F)F,82%,48%,8%
O=C(Nc1cccc(-c2ccc(CN3CCCC3)cc2)c1)c1ccc(Cl)cc1.O=C(O)C(F)(F)F,100%,47%,29%
COc1cc(NC(=O)Nc2ccc(Br)cc2C(=O)Nc2ccc(Br)cc2)cc(OC)c1OC,99%,98%,0%
CCOC(=O)C(C#N)NC(=O)C=Cc1ccccc1 (stereo not given),96%,9%,0%
Cc1ccc(CNC(=O)[C@H](Cc2ccccc2)Nc2cc(C)nc(Nc3ccccc3)n2)cc1.O=C(O)C(F)(F)F,100%,91%,16%
Cn1cncc1C(=O)Nc1ccc(-c2cccc(-c3nc4cc(C(F)(F)F)ccc4[nH]3)c2)cc1,100%,3%,34%

SMILES,Inhibition (Plasmodium falciparum [1]),Inhibition (Plasmodium falciparum [2]),Inhibition (HepG2)
COc1ccc(-c2csc3ncnc(Cl)c23)cc1OC,93%,84%,0%
CS(=O)(=O)Nc1cccc(-c2cnc3[nH]cc(-c4ccc(CCC(=O)O)cc4)c3c2)c1,98%,78%,7%
Cl.N=C(N)c1ccc(Nc2nc(Nc3ccc(-c4ccccc4)cc3)ncc2[N+](=O)[O-])cc1,99%,35%,11%
CC(=O)Nc1ccc(CN(Cc2cccc(OC(C)(C)C)c2)Cc2ccc3c(c2)OCCO3)cc1,95%,96%,0%
COc1cc(NC(=O)c2cccc([N+](=O)[O-])c2)cc(S(=O)(=O)c2ccc(Cl)cc2)c1,88%,23%,0%
COc1cc([N+](=O)[O-])ccc1NC(=O)Nc1ccc(OC(F)(F)F)cc1,84%,72%,14%
Cn1nc(-c2ccc(CNC3CCc4ccccc43)cc2)c2cnc(NCCCN3CCCC3)nc21 (stereo not given),92%,22%,27%
Cn1nc(C(F)(F)F)c(-c2ccc(F)cc2)c1NC(=O)Nc1ccc(F)cc1,100%,99%,5%
CN1CCC(N2CCN(Cc3ccc(-c4cccc(-c5nc6ccccc6[nH]5)c4)cc3)CC2)CC1.O=C(O)C(F)(F)F,99%,100%,48%
Cc1cc(C(=O)Nc2ccc(C)c(-c3nc(N(C(=O)c4ccc(F)c(C)c4)C4CCNCC4)nc4c3ccc(=O)n4-c3c(F)cccc3F)c2)ccc1F,99%,99%,4%
Cc1ccc(C2CCN(CCCCNC(=O)c3ccc(-c4ccc(C#N)cc4)cc3)CC2)c(O)c1,100%,90%,45%
CCOC(=O)Cn1ccc2c(NCc3ccccc3)nc(C)nc21,96%,0%,64%
CN(C)Cc1ccc(-c2ccc(NC(=O)c3ccc4c(=O)n(Cc5ccoc5)cnc4c3)cc2)cc1,80%,16%,32%
CC(C)C1C(=O)N(S(C)(=O)=O)C2CCN(C(=O)c3ccc(CN4CCCCC4)c([N+](=O)[O-])c3)C12.Cl (stereo not given),100%,100%,10%
CC(C)[C@@H](NC(=O)NC1CCC(CCN2C3CCC2CC(OC(=O)C(CO)c2ccccc2)C3)CC1)C(O)(c1ccccc1)c1ccccc1 (stereo not given in full),96%,56%,19%
CCOc1ccc(N2CCN(CCCCNC(=O)c3ccc(NC(=O)c4ccc(Cl)cc4)cc3)CC2)c(OCC)c1,100%,65%,36%
Cc1cccc2nc(-c3ccc(-c4cccc(NC(=O)C(C)CN(C)C)c4)s3)[nH]c12 (stereo not given),92%,69%,12%
Cl.Fc1cccc(COc2ccc(Nc3ncnc4ccc(-c5nnc(C(F)(F)F)o5)cc34)cc2Cl)c1,100%,77%,14%
Cc1ccc(NC(=O)c2cc(S(=O)(=O)NC(C)(C)C)ccc2C)nc1,86%,80%,0%
CCN(CCCN1CCCCC1)c1nccc(Nc2ccc(Cl)cc2)n1,89%,63%,19%

SMILES,Inhibition (Plasmodium falciparum [1]),Inhibition (Plasmodium falciparum [2]),Inhibition (HepG2)
CC(C)Cc1nc(N2CCOCC2)c2nnn(Cc3ccccc3)c2n1,98%,76%,7%
O=C(Nc1ccc(Cn2ncc(N3CCCNCC3)c(Cl)c2=O)cc1)Nc1cc(F)cc(C(F)(F)F)c1.O=C(O)C(F)(F)F,100%,44%,35%
Cc1ccc(-c2cc3nc4c(c(NCCCn5ccnc5)n3n2)CCC4)cc1,94%,21%,22%
Cc1cc(C(=O)N(Cc2ccc(-c3ccc(CNCCc4ccc(S(C)(=O)=O)cc4)cn3)cc2)C(C)CN(C)C)ccc1[N+](=O)[O-].O=C(O)C(F)(F)F (stereo not given),99%,46%,17%
COCCCNC(=N)c1ccc(NC(=O)c2ccc(C(=O)Nc3ccc(C(=N)NCCCOC)cc3)cc2)cc1.Cl,100%,99%,33%
CCN(CC)CC(O)Cc1c2ccc([N+](=O)[O-])cc2nc2cc(OC)c(OC)cc12 (stereo not given),100%,37%,41%
C=C(F)c1sc(CNCCCNc2nc3ccccc3[nH]2)c(C)c1Br,100%,23%,15%
O=C(N[C@@H](Cc1ccccc1)CN1CCC(Oc2ccc(F)cc2)CC1)c1ccc(OCCCN2CCCCC2)cc1.O=C(O)C(F)(F)F,100%,92%,38%
CCOc1cc(C(=O)NCCN2CCCCC2)ccc1-c1nc2cc(Cl)ccc2[nH]1,99%,8%,4%
Cn1cncc1C(=O)Nc1cccc(-c2cccc(-c3nc4ccccc4[nH]3)c2)c1,100%,35%,9%
CCCCOc1ccc(C(=O)C(CCC(CNC(C)(C)C)C(=O)c2ccc(OCCCC)cc2)CNC(C)(C)C)cc1.Cl (stereo not given),94%,92%,100%
N#Cc1cccc(Nc2ncc3c(-c4cccc(NC(=O)Cc5cccc(Cl)c5)c4)c[nH]c3n2)c1.O=C(O)C(F)(F)F,100%,95%,0%
CC(CN(C)C)C(=O)Nc1cccc(-c2ccc(-c3nc4ccccc4[nH]3)cc2)c1 (stereo not given),98%,25%,1%
Cc1nnsc1C(=O)Nc1ccc(-c2cccc(-c3nc4cc(C(F)(F)F)ccc4[nH]3)c2)cc1,97%,36%,69%
Cc1cc(N[C@@H](CC(C)C)C(=O)NCCc2ccccc2)nc(NCC2CCCCC2)n1.O=C(O)C(F)(F)F,97%,65%,19%
Cl.O=c1cc(NCCCNCc2ccc(C(F)(F)F)s2)[nH]c2ccccc12,99%,68%,0%
CC(C)(C)c1cc(C(=O)N2CCC(c3ccccn3)CC2)n(Cc2ccccc2)n1,96%,90%,3%
Cc1ccc(Nc2nc(-c3ccccn3)cs2)nc1,94%,97%,60%
Cl.N=C(N)NN=Cc1cc2ccccc2c2ccccc12,100%,63%,25%
O=C(/C=C/c1ccc2ccccc2c1)NCCCCCN1CCC(c2c[nH]c3ccccc23)CC1,90%,4%,18%
